About 1,100 (52%) of roughly 2,100 compounds were called active. Another 29% or so got no clear call; they are omitted. The set was probably picked from earlier hits. The list shows a part of the results. A number with no mark means an inactive call. Calls follow the shape of the dose curve; as a rule, active = well fitted inhibition curve with a large enough effect; inconclusive = small, poorly fitted or top-dose-only effect; inactive = no such curve, though single readings can be large or run the other way.
These compounds were tested against DNA dC->dU-editing enzyme APOBEC-3F (Homo sapiens) (UniProt Q8IUX4) (assay: qHTS for inhibitors of Vif-A3F interactions: Cherry picks counterscreen). Conditions: HeLa A3F-eYFP/Vif cells, eYFP fluorescence, 24 h; series mostly up to 46.1 µM; activity, negative = inhibitor: at the top concentration.
Excerpt: The recent discovery and characterization of host restriction factors, which provide a potent defense to invading retroviruses, has provided new targets for antiviral drug development. APOBEC3G (A3G) and APOBEC3F (A3F) are potent cytidine deaminases that block HIV-1 replication; HIV-1 expresses the Vif protein, which counteracts A3G and A3F by binding to them and inducing their proteasomal degradation. The Vif-A3G and Vif-A3F interactions provide two potential targets for development of small molecules which can interfere with the ability of Vif to degrade A3G or A3F. […] To identify inhibitors that can interfere with Vif mediated degradation of A3G and A3F, we have developed Hela cell lines that stably express A3G or A3F tagged with eYFP at the C-terminal end (A3G-eYFP or A3F-eYFP, respectively) and Vif. In the absence of an inhibitor, Vif induces degradation of A3G-eYFP and A3F-eYFP, and the cells are not fluorescent. In the presence of an inhibitor, it is expected that Vif will be unable to degrade A3G-eYFP and/or A3F-eYFP, resulting in an increase in yellow fluorescence. In this counterscreen assay, Vif A3F was screened against the cherry picks ordered from the MLSMR. NIH Chemical Genomics Center [NCGC] NIH Molecular Libraries Probe Centers Network [MLPCN] MLPCN Grant: MH093245 Assay Submitter (PI): Vinay Pathak, National Cancer Institute
A3F-Vif cells were harvested from T225 flask and resuspended in phenol free OPTI-MEM medium with 5% FBS. Then 5 uL of 140,000 cells/mL resuspended cells was dispensed into each well of low base Aurora COC 1,536-well plates (black walled, clear bottom) using a Multidrop Combi dispenser. After overnight culture at 37 deg C with 5% CO2, a total of 23 nL of compounds at 5 selected concentrations from the NPC or positive control (2 mM stock of MG132) in DMSO was transferred to each well of the assay plate using a pintool (Kalypsys, San Diego, CA), and the plates were further incubated at 37 deg C with 5% CO2 for 24 hours. After that, the plates were measured on Acumen Explorer (TTP Lab Tech). The fluorescence was detected by 488 nm/Ex and […].
% is scaled to controls: 0 for no effect and ±100 for the full control effect; potency is read from the fitted curve at half-maximal effect.
Also: nearly all actives have a fitted effect of over 65% in size.

Chain of DNA dC->dU-editing enzyme APOBEC-3F (Homo sapiens) (Q8IUX4 whole entry, looked up): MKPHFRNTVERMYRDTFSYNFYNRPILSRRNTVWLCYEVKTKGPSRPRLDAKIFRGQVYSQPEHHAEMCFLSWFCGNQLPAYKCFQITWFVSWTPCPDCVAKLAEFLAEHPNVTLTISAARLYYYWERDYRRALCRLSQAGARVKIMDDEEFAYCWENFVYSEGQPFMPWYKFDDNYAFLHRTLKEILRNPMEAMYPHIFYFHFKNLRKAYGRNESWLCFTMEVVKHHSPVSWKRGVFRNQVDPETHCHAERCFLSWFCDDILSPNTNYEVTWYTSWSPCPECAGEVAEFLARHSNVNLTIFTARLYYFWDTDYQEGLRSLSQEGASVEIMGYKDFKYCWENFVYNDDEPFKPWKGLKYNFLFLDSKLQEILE

Structure (SMILES) | Potency | activity, negative = inhibitor
COc1ccc(N2CC(C(=O)N/N=C/c3ccc(C)cc3)CC2=O)cc1 (centres undefined) | 3.53 µM (active) | –
N#Cc1cccc(NC(=O)CSc2ccc3c4c(cccc24)C(=O)c2ccccc2-3)c1 | 11.6 µM (active) | –
Cc1noc(C)c1CSc1nc2ccccc2c(=O)n1-c1ccccc1 | 3.53 µM (active) | –
COc1ccccc1CCC(=O)Nc1ccc2c(c1)c(=O)n(C)n2-c1cccs1 | 3.14 µM (active) | –
O=C(CSc1nc2ccc(Nc3nc(N4CCOCC4)nc(N4CCOCC4)n3)cc2s1)Nc1ccccc1F | 20.6 µM (active) | –
COc1cc(-c2nc3ccc(C)cn3c2NCc2ccccc2)ccc1SC1CCCCC1 | – | 0.399% [at 36.9 µM]
CCN1C(=O)/C(=C2/Sc3ccc(OC)cc3N2C)SC1=Nc1cccc(O)c1 | 17.7 µM (active) | –
CCN1/C(=C\C=C(C(C)=O)C(C)=O)Sc2ccccc21 | 14.6 µM (active) | –
COC(=O)c1sccc1S(=O)(=O)N(CC(=O)Nc1cc(F)ccc1F)c1ccc(C)c(C)c1 | – | -18.6%
C=CCSc1nc2sc3c(c2c(=O)n1CC)CCC3 | – | -15.9%
CCOc1cc(/C=C2/SC(=S)N(CC3CCCO3)C2=O)ccc1O (centres undefined) | 14.6 µM (active) | –
Cc1ccc(S(=O)(=O)c2cc3ccccc3oc2=Nc2ccc3c(c2)OCO3)cc1 | – | -12.3%
COc1ccc(OC)c(C2C=C(c3ccc(C)c(C)c3)Nc3nnnn32)c1 (centres undefined) | 4.98 µM (active) | –
O=C(NC(=S)Nc1ccc(-c2ccccc2)cc1)c1ccccc1 | – | 10.7%
COc1ccccc1C1c2ccc3ccccc3c2Oc2ncn(CCN(C)C)c(=N)c21 (centres undefined) | 15.8 µM (active) | –
CCCOc1ccccc1C1CC(=O)Nc2cc3c(cc21)OCO3 (centres undefined) | 3.96 µM (active) | –
O=[N+]([O-])c1cc(Cl)c2cccnc2c1O | – | 4.37%
CC(=O)Oc1ccc(N2C(=O)c3cccc4c([N+](=O)[O-])ccc(c34)C2=O)cc1 | – | 22.2%
CCCCN(C(=O)c1ccc([N+](=O)[O-])s1)c1c(N)n(CCCC)c(=O)[nH]c1=O | – | -5.21%
O=C(CC1CC2CCC1C2)Nc1nc(-c2ccccn2)cs1 (centres undefined) | – | 17.2%
CCN(CCCN(C)C)c1ccc(/C=C/c2ccnc3ccccc23)cc1 | 20.6 µM (active) | –
CC(Nc1oc(-c2ccc(COc3ccccc3)o2)nc1C#N)c1ccccc1 (centres undefined) | – | -27.6%
CN1C2=CC=CC=CC2=[N+](C)C12C([N+](=O)[O-])=CC(=[N+]([O-])[O-])C=C2[N+](=O)[O-] (centres undefined) | 12.5 µM (active) | –

Structure (SMILES) | Potency | activity, negative = inhibitor
COc1ccc2nc(N3C(=O)/C(=C/c4ccccc4)NC3=S)sc2c1 | 13 µM (active) | –
CCCOc1ccc(N)cc1N | – | -4.55%
CC(=O)Nc1sc(/C(C#N)=C/c2ccc(Cl)c(Cl)c2)nc1-c1ccc(C)cc1 | 2.59 µM (active) | –
Cc1ccc(C=Nc2ccccc2C(N)=O)s1 | 3.96 µM (active) | –
O=C1c2cccc3c([N+](=O)[O-])ccc(c23)C(=O)N1c1ccccn1 | – | 18.3%
O=c1[nH]c(CN2CCN(c3ccccc3)CC2)nc2scc(-c3ccccc3)c12 | 16.4 µM (active) | –
O=C(N/N=C/c1cccc2ccccc12)c1n[nH]c2c1CCCC2 | 1.98 µM (active) | –
O=C(NNc1ncc(C(F)(F)F)cc1Cl)c1c(Cl)cccc1Cl | 4.44 µM (active) | –
COc1cccc2sc(Nc3nc(-c4cc5ccccc5oc4=O)cs3)nc12 | 3.14 µM (active) | –
CO/N=C\CC(=O)Nc1ccc(Oc2ccccc2)cc1 | 1.98 µM (active) | –
O=C(c1ccc(CS(=O)c2ccccc2Cl)o1)N1CCN(c2ccccc2F)CC1 (centres undefined) | 1.84 µM (active) | –
COc1cccc(N=C2NC(=O)/C(=C/c3cc([N+](=O)[O-])ccc3O)S2)c1 | – | -25.7%
COC(=O)C1C2CC3c4[nH]c5cc(OC)ccc5c4CCN3CC2CC(OC2CCCCO2)C1OC (centres undefined) | – | -27.1%
CN[C@H]1CCc2cc(OC)c(OC)c(OC)c2-c2ccc(N(C)CC(OC)OC)c(=O)cc21 | 2.8 µM (active) | –
Cc1ccc(NC(=O)C2CCN(S(=O)(=O)c3ccc(Cl)c(C(F)(F)F)c3)CC2)nc1 | – | 0.17% [at 36.9 µM]
CCOc1ccc(NC(=O)/C(C#N)=C/c2ccc(N3CCCC3)c(C)c2)cc1 | 5.8 µM (active) | –
COc1ccccc1Nc1cc2cc(Br)ccc2c(=O)[nH]1 | 7.04 µM (active) | –
C=C(NC(=O)C(=C)NC(=O)c1csc(C2=NC3c4csc(n4)C4NC(=O)c5csc(n5)C(C(C)(O)C(C)O)NC(=O)C5CSC(=N5)/C(=C/C)NC(=O)C(C(C)O)NC(=O)c5csc(n5)C3(CC2)NC(=O)C(C)NC(=O)C(=C)NC(=O)C(=C)NC(=O)C(C(C)C)NC2C=Cc3c(C(C)O)cc(nc3C2O)C(=O)OC4C)n1)C(N)=O (centres undefined) | 5.59 µM (active) | –
CN1C2CCC1/C(=C/c1cccn1C)C(=O)/C2=C\c1cccn1C | 18.4 µM (active) | –
Cc1cc2nc3c(=O)n(Cc4ccccc4)c(=O)[nH]c3nc2cc1N | 0.125 µM (active) | –
Cc1cccc(CSc2cccc3cccnc23)c1 | – | -23.1% [at 36.9 µM]
CN(C)c1ccc(/C=C(/C(=O)c2ccc(Cl)cc2Cl)n2cncn2)cc1 | 14 µM (active) | –
CC[n+]1c(/C=C/Nc2ccccc2)oc2ccc(OC)cc21 | 16.4 µM (active) | –

Structure (SMILES) | Potency | activity, negative = inhibitor
CCS(=O)(=O)Nc1cccc(C2=NN(C(=O)c3ccco3)C(c3ccco3)C2)c1 (centres undefined) | 11.2 µM (active) | –
CN(C)c1ccc(/C=C/c2ccnc3c(N)cccc23)cc1 | 18.4 µM (active) | –
COc1ccc(C)cc1NCc1cc(=O)oc2cc(-c3ccccc3)c(O)cc12 | – | -25.1% [at 36.9 µM]
CC(/C=C/c1ccc(N(C)C)cc1)=N\N=C(/N)SC1CC(=O)N(c2ccc(C(=O)O)cc2)C1=O (centres undefined) | – | -28.3%
O=c1oc2c3c4c(cc2c(C(F)(F)F)c1CCN1CCOCC1)CCCN4CCC3 | 3.66 µM (active) | –
Fc1ccccc1Nc1nc2ccccc2n2nnnc12 | 14.6 µM (active) | –
Cc1nc(SCC(=O)c2ccccc2)c(C#N)c(-c2ccco2)c1C(=O)NCc1ccco1 | – | -16.1% [at 36.9 µM]
COc1cccc(-c2ccc3c(N)c(C(=O)c4ccc(Cl)cc4)sc3n2)c1 | 16.4 µM (active) | –
Cc1cc(C)n(-c2nnc3n2N=C(c2c[nH]c4ccccc24)CS3)n1 | 12.5 µM (active) | –
COc1ccc(-n2cc3c(-c4cccc(Br)c4)nnc(C)c3n2)cc1 | – | -21.6%
CCN(CC)C(=O)Cn1c(=O)n(-c2ccccc2)c(=O)c2c3c(sc21)CCC3 | 23.1 µM (active) | –
CCc1ccc(NC(=O)/C(C#N)=C/c2cc3ccc(C)cc3nc2N2CCOCC2)cc1 | 23.1 µM (active) | –
COc1ccc(-c2nc3c4ccccc4ccn3c2Cc2ccsc2)cc1OC | – | -14.4% [at 36.9 µM]
CCC1=Nc2cc(C(=O)NCc3cccnc3)ccc2Sc2ccc(C)cc21 | 5.59 µM (active) | –
S=C(Nc1ccccc1)N1CCn2c1nc1ccccc12 | – | -0.0104% [at 36.9 µM]
Oc1sc(C=Nc2ccc(F)cc2)c2ccccc12 | 20.6 µM (active) | –
Cn1c(N)c(-c2ccccc2)c2ccc([N+](=O)[O-])cc2c1=O | 14 µM (active) | –
COc1ccc(NC(=O)c2oc3ccc(S(=O)(=O)N4CCOCC4)cc3c2C)cc1 | – | -10.1% [at 36.9 µM]
Cc1ccc(/C=N/NC(=O)c2cc(-c3ccccc3)nc3ccccc23)o1 | 14 µM (active) | –
COc1ccc(OCCCC(=O)N2CCN(S(=O)(=O)c3cccc(F)c3)CC2)cc1 | – | 8.38%
CCCN1C(=O)/C(=C/C=C2\N(CC)c3ccccc3C2(C)C)SC1=S | 4.44 µM (active) | –
Cc1cc(C)c(S(=O)(=O)Oc2ccccc2[N+](=O)[O-])c(C)c1 | 6.27 µM (active) | –
NC(=S)N/N=C/c1cccc(O)c1O | – | -9.52%

Structure (SMILES) | Potency | activity, negative = inhibitor
CC(=O)N/N=C/c1cc(C(C)C)cc(/C=N/NC(C)=O)c1O | – | 1.76%
Cn1c(/C=C/c2ccc([N+](=O)[O-])o2)nc2ccccc2c1=O | 23.1 µM (active) | –
Cc1ccc2nc(/C(C#N)=C/c3ccc(-c4cccc(Cl)c4)o3)[nH]c2c1 | 8.2 µM (active) | –
O=C(N=c1ccn(-c2nc3ccccc3nc2NS(=O)(=O)c2ccccc2)cc1)c1cccs1 | – | -19.2%
CCCOc1ccccc1C1CC(=O)NC2=C1C(=O)CCC2 (centres undefined) | 7.04 µM (active) | –
N#Cc1ccc(-c2cccnc2)nc1SCC(=O)c1ccccc1 | 2.91 µM (active) | –
Cc1nn(-c2ccc(F)cc2)c(Cl)c1/C=C1\C(=O)Nc2ccccc21 | 5.59 µM (active) | –
COC(=O)CCC(=O)NC(=S)Nc1sc(C)c(C)c1C(N)=O | 1.25 µM (active) | –
COc1ccc2[nH]cc(/C=C/c3cc[n+](C)cc3)c2c1 | 16.4 µM (active) | –
Cc1[nH]c2ccccc2c1/C=N/Nc1ccc([N+](=O)[O-])cc1 | 9.2 µM (active) | –
O=c1[nH]c2ccccc2n2c(C(F)(F)F)nnc12 | 16.4 µM (active) | –
COCc1cc(C)nc(SCC(=O)Nc2ccc3[nH]c(=O)[nH]c3c2)c1C#N | – | -19.9%
Fc1ccc(-c2cnn3c(-c4cccs4)ccnc23)cc1 | 15.8 µM (active) | –
COC(=O)c1ccc(Oc2cc(C)nc(SC)n2)cc1 | 2.8 µM (active) | –
CS(=O)(=O)Nc1ccc(C2=NN(S(C)(=O)=O)C(c3ccc4nccnc4c3)C2)cc1 (centres undefined) | – | 5.25%
CCc1ccc(C(=O)/C=C/c2ccc([N+](=O)[O-])o2)cc1 | 15.8 µM (active) | –
C/C(=N\NC(=S)NC(C)C)c1ccc(C(C)(C)C)cc1 | – | -3.08%
Cc1sc2nc(CSCC(=O)Nc3ccccc3C#N)[nH]c(=O)c2c1C | – | -1.56%
CCOC(=O)c1[nH]c(C)c(C(=O)Nc2ccc(C)cc2C)c1C | 2.23 µM (active) | –
CC(/C=N/NC(=O)c1cc(-c2ccccc2)nc2ccccc12)=C\c1ccco1 | 3.14 µM (active) | –

Reference: PubChem BioAssay AID651815 (National Center for Advancing Translational Sciences (NCATS), 2012)
